This note sets out measurements from PubChem BioAssay (Tox21).

Where “and” joins values, the source holds several entries; their conditions need not be identical. Equal entries are not always repeated. Unmarked numbers belong to inactive results. Results filed as inconclusive are left out. Calls of active or inactive are those of the source. Unless noted, calls follow the shape of the dose curve; as a rule, active = well fitted curve in the direction sought with a large enough effect in the repeat runs; inconclusive = weak or mixed curves; inactive = no such curve, though single readings can be large; an effect the other way counts as inactive or inconclusive.

A short description of assay [1]: qHTS assay to identify small molecule antagonists of the glucocorticoid receptor (GR) signaling pathway - cell viability counter screen (AID 720693). Also: nearly all actives have a fitted effect of over 55% in size. Also: potency is read from the fitted curve at half-maximal effect. On the technique in general: In qHTS, concentration-response curves come from the screen itself.
Assay [2] can be described thus: qHTS assay for identifying genotoxic compounds that show differential cytotoxicity against isogenic chicken DT40 cell lines with known DNA damage response pathways - wild type cell line (AID 743012). Also: nearly all actives have a fitted effect of over 60% in size. Also: potency is read from the fitted curve at half-maximal effect. The method, boiled down:
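Endpoint: CellTiter-Glo luminescence, 30 min RT. Cells: wild type DT40, 300/well. Exposure: compounds in DMSO, 40 h, 37 C/5% CO2, after ~0.5 h pre-incubation.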

The nature of assay [3]: qHTS assay for identifying genotoxic compounds that show differential cytotoxicity against isogenic chicken DT40 cell lines with known DNA damage response pathways - Rev3 mutant cell line (AID 743014). Also: nearly all actives have a fitted effect of over 55% in size. Also: potency is read from the fitted curve at half-maximal effect.
Assay [4] can be described thus: qHTS assay for identifying genotoxic compounds that show differential cytotoxicity against isogenic chicken DT40 cell lines with known DNA damage response pathways - Rad54/Ku70 mutant cell line (AID 743015). Also: nearly all actives have a fitted effect of over 60% in size. Also: potency is read from the fitted curve at half-maximal effect.
The nature of assay [5]: qHTS assay to identify small molecule antagonists of the androgen receptor (AR) signaling pathway using the MDA cell line - cell viability counter screen (AID 743041; also: nearly all actives have a fitted effect of over 45% in size; also: potency is read from the fitted curve at half-maximal effect). An outline of the steps: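 qHTS viability read-out; MDA-kb2 AR-luc; R1881-stimulated; 16 h exposure at 37C, 0% CO2; CellTiter-Fluor, 30 min; fluorescence intensity.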
The target of assay [6] is Androgen receptor (Homo sapiens) (UniProt P10275). The assay can be described thus: qHTS assay to identify small molecule antagonists of the androgen receptor (AR) signaling pathway (AID 743035; active = well fitted inhibition curve with a large enough effect in the signal ratio in the repeat runs, not every such curve was filed as active; the % refers to the signal ratio; also: potency is read from the fitted curve at half-maximal effect). The method, boiled down:
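R1881 agonist challenge of a HEK293 UAS-beta-lactamase AR reporter line in the presence of compound (16 h, 37C); signal taken as FRET fluorescence after 2 h with LiveBLAzer B/G substrate at room temperature.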

Assay [7] shares this target. The assay can be described thus: qHTS assay to identify small molecule agonists of the androgen receptor (AR) signaling pathway using the MDA cell line (AID 743040; also: nearly all actives have a fitted effect of over 20% in size). The following applies: MDA-kb2 AR-luc cells, MMTV luciferase, 16 h; activity change: at 70.3 µM (top of the series), hits give high values. An outline of the steps:
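Agonist activity is measured as luciferase luminescence in human MDA-kb2 cells whose MMTV reporter responds to both AR and GR. Compounds in DMSO incubate 16 h at 37C, 0% CO2, and ONE-Glo is read after 30 min.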

The target is the same in assay [8]. Nature of the assay: qHTS assay to identify small molecule antagonists of the androgen receptor (AR) signaling pathway using the MDA cell line (AID 743042; also: nearly all actives have a fitted effect of over 55% in size; also: potency is read from the fitted curve at half-maximal effect). The method, boiled down: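 MDA-kb2 cells (human breast carcinoma, stably carrying an MMTV-luciferase reporter responsive to AR and GR) were plated at 3,000 cells/well and preincubated 5 hr at 37C, then given compound plus R1881 agonist for 16 h. ONE-Glo luminescence was read.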

Assay [9] can be described thus: qHTS assay to identify small molecule antagonists of the androgen receptor (AR) signaling pathway - cell viability counter screen (AID 743033; also: nearly all actives have a fitted effect of over 45% in size; also: potency is read from the fitted curve at half-maximal effect).
Assay [10] has as its target Androgen receptor (Homo sapiens) (UniProt P10275). Nature of the assay: qHTS assay to identify small molecule agonists of the androgen receptor (AR) signaling pathway (AID 743036; active = well fitted activation curve with a large enough effect in the signal ratio in the repeat runs, with a control signal flat, not every such curve was filed as active; the % refers to the signal ratio). An outline of the steps: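 Beta-lactamase under UAS control, stably integrated in HEK293 GripTite cells, reports receptor activation. After 16 h compound treatment, cells received FRET substrate for 2 h at room temperature before fluorescence reading.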
% is scaled to controls: 0 for no effect and ±100 for the full control effect.

Sequence of Androgen receptor (Homo sapiens) (P10275 whole entry, looked up): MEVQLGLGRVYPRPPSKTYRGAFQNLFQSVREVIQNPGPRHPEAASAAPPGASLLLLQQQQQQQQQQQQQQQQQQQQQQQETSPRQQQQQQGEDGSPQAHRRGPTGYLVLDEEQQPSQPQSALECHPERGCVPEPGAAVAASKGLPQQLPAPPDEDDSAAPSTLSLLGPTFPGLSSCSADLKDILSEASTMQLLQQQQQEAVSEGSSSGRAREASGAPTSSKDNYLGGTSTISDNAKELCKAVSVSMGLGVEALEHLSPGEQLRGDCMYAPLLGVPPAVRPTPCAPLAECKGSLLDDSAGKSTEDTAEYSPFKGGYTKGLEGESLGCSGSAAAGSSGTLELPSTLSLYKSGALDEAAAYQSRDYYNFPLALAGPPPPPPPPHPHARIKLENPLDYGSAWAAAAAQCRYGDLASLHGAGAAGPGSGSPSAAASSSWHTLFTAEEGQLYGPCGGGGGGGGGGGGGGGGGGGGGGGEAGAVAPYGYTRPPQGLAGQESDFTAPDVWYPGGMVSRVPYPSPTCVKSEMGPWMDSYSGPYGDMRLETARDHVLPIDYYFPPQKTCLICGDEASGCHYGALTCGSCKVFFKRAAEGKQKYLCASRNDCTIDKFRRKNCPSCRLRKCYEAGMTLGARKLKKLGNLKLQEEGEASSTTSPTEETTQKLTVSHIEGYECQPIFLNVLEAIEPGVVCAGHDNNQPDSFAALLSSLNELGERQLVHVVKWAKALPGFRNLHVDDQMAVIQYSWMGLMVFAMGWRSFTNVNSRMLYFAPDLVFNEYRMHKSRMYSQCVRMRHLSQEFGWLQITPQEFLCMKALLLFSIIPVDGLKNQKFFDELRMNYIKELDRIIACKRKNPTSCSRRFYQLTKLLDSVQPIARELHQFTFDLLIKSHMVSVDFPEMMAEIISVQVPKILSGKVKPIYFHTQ

On to `COc1ccc(C(=O)c2c(C)n(CCN3CCOCC3)c3ccccc23)cc1`, for which the Potency result in assay [1] and in assay [5] was “inactive” each time. For the same compound, the Potency in assay [2] was 26.6 µM (active); in assay [3], 26.6 µM (active); in assay [4] it was 29.8 µM (active).

In the case of `C[CH2][Hg][S]c1ccccc1C(=O)O`, the Potency in [1] was 7.56 µM (active) and 6.16 µM (active); in [2], 376 nM (active) and 172 nM (active); in assay [3], 596 nM (active) and 137 nM (active); in assay [4], 266 nM (active) and 109 nM (active); in assay [6] it was 9.52 µM (active) and 3.09 µM (active); in assay [5], 9.87 µM (active) and 8.63 µM (active). Further, the Potency in [8] is 9.44 µM (active) and 7.7 µM (active). Moreover, the Potency entry in assay [7] is “inactive”.

As for `CC(C)OC(=O)Cc1ccccc1`, the Potency result in assay [1], in assay [2], in [3], in [4] and in assay [5] was “inactive” each time.

Consider `Clc1ccccc1`, for which the Potency result in assay [1], in assay [2], in assay [3], in assay [4] and in assay [5] was “inactive” each time.

For the compound `CCOC(=O)c1cn2nc(OP(=S)(OCC)OCC)cc2nc1C`, the Potency entry in assay [1] and in assay [5] was “inactive” each time. In addition, the values for the Potency in assay [2], in assay [3] and in assay [4] were 27.3 µM (active), 48.6 µM (active) and 38.6 µM (active), respectively.

As to `C=CCSSCC=C`, the Potency entry in assay [1], in [2], in assay [3], in [4], in [9] and in assay [5] was “inactive” each time.

As for `CCN(C(C)=O)c1cccc(-c2ccnc3c(C#N)cnn23)c1`, the Potency result in assay [1], in assay [2], in assay [3], in assay [4] and in assay [5] was “inactive” in each case.

On to `O=[N+]([O-])c1cc(Cl)c(Cl)cc1Cl`, for which the Potency entry in [1], in assay [2], in [3], in assay [4], in assay [9] and in [5] was “inactive” in each case.

On to `C=C(Cl)Cl`, for which the Potency result in assay [1], in [2], in [3], in [4], in [6] and in assay [10] was “inactive” throughout. Besides, the Potency result in assay [7], in [5] and in assay [8] was “inactive” in each case.

Regarding `CCCCCCCCCCCCN=C(N)N`, the viability change, negative = cytotoxic in [1] is -13.6% [at 3.15 µM]; in assay [5] it was -10.3% [at 3.79 µM]. The values for the Potency in assay [2], in [3] and in assay [4] were 0.845 µM (active), 1.89 µM (active) and 1.06 µM (active), respectively.

Turning to `COc1cc(CC(C)N)c(OC)cc1Br` (configuration not stated), the Potency result in assay [1] and in assay [5] was “inactive” in each case. Besides, the Potency was 11.2 µM (active) and 29.8 µM (active) in assay [2]; 15.9 µM (active) in assay [3]; 15.9 µM (active) in assay [4].

Regarding `CCC(C)Cl` (configuration not stated), the Potency result in [1], in assay [2], in assay [3], in assay [4] and in assay [5] was “inactive” each time.

Turning to `CCc1ccccc1N`, the Potency entry in assay [1], in assay [2], in [3], in assay [4] and in assay [5] was “inactive” each time.

On to `C=CCOC(=O)C(C)(C)OC(=O)c1cc(-n2c(=O)cc(C(F)(F)F)n(C)c2=O)ccc1Cl`, for which the Potency result in assay [1] and in assay [5] was “inactive” each time. Moreover, the Potency is 53.4 µM (active) in assay [2], 30 µM (active) in assay [3] and 60 µM (active) in assay [4].

For `Nc1ccccc1C(=O)OCCc1ccccc1`, the Potency entry in assay [1], in assay [2], in assay [3], in assay [4] and in assay [5] was “inactive” throughout.

For `CCOP(=O)(SC(C)CC)N1CCSC1=O` (configuration not stated), the Potency result in [1], in assay [2], in [3], in [4] and in [5] was “inactive” each time.

Take `O=C(O)C(O)C(O)C(=O)O` (configuration not stated): the Potency result in assay [1], in assay [2], in assay [3], in assay [4], in assay [9] and in [5] was “inactive” throughout.

On to `Oc1cccc(Cl)c1`, for which the Potency result in assay [1], in [2], in [3], in assay [4], in assay [9] and in assay [5] was “inactive” in each case.

`CCCCC(CC)CO[N+](=O)[O-]` (configuration not stated): the Potency entry in assay [1], in assay [2], in assay [3], in assay [4], in assay [9] and in [5] was “inactive” in each case.

Turning to `C=CCc1ccccc1O`, the Potency result in assay [1], in assay [2], in assay [3], in [4], in [9] and in assay [5] was “inactive” each time.

Turning to `CNC(=O)Oc1cccc(N=CN(C)C)c1`, the Potency result in assay [1] and in [9] was “inactive” throughout. Further, the Potency in assay [2] and in [3] was 54.5 µM (active) each time.

`CCCC[N+](CCCC)(CCCC)CCCC`: the Potency result in [1], in assay [9] and in assay [5] was “inactive” throughout. Moreover, the Potency in [2] is 4.32 µM (active); in assay [3] it was 3.85 µM (active).

In the case of `COC1=CC(=O)O[C@@H](/C=C/c2ccc3c(c2)OCO3)C1`, the Potency result in assay [1], in assay [2], in assay [3] and in assay [5] was “inactive” throughout.

Consider `CCCCCBr`, for which the Potency result in assay [1], in assay [2], in assay [3], in assay [9], in [6] and in assay [10] was “inactive” each time. Moreover, the Potency result in assay [7], in [5] and in [8] was “inactive” in each case.

For the compound `Cc1nc2ccccc2c(=O)n1-c1ccccc1Cl`, the Potency result in [1], in assay [9] and in assay [5] was “inactive” each time. Moreover, the Potency was 42.4 µM (active) in [2] and 59.8 µM (active) in assay [3].

With `CCCBr`, the Potency entry in assay [1], in [2], in assay [3], in assay [9] and in assay [5] was “inactive” throughout.

For `CC(O)CN1CCN(CC(=O)[O-])CCN(CC(=O)[O-])CCN(CC(=O)[O-])CC1.[Gd+3]` (configuration not stated), the Potency entry in assay [1], in assay [2], in [3] and in assay [5] was “inactive” in each case.

Take `CCCCCCCCCCCC[N+](C)(C)CCOc1ccccc1`: the Potency in assay [1] is 17.4 µM (active); in assay [2] it was 1.88 µM (active) and 6.11 µM (active); in assay [3], 2.37 µM (active) and 3.86 µM (active); in assay [9] it was 23.9 µM (active) and 15.5 µM (active).

As for `O=C(Cc1ccccc1)c1ccccc1`, the Potency result in [1], in assay [2], in [3] and in [5] was “inactive” in each case.

`CCC[N+](CCC)(CCC)CCC`: the Potency entry in assay [1], in [2], in assay [3], in assay [9] and in [5] was “inactive” in each case.

For the compound `COC(=O)Cc1ccccc1`, the Potency result in assay [1], in [2], in assay [3], in [9] and in [5] was “inactive” each time.

On to `CCC(C)(C)O`, for which the Potency result in [1], in [2], in assay [3], in [9] and in assay [5] was “inactive” in each case.
